{"source": "the supplement of paper PMC8728848", "assay_in_all_cases": "glycan array binding signal (z-score within array); higher = stronger binding", "details_in_all_cases": "glycan notation: IUPAC condensed, linker removed", "key": {"[1]": {"target": "Fuc(a1-2)Gal(b1-3)[Fuc(a1-4)]GlcNAc", "procedure,_shortened": "(§1)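 Glycan array binding is given as a within-array Z-score, which can be read as non-binding when negative. The arrays, 3228 of them, came from the Consortium for Functional Glycomics database and were retained only where the protein sequence was available. Z-scores were averaged across arrays of the same protein sequence at different concentrations or buffers and across linkers.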"}, "[2]": {"target": "Fuc(a1-2)Gal(b1-3)[Fuc(a1-4)]GlcNAc(b1-2)Man(a1-3)[Fuc(a1-2)Gal(b1-3)[Fuc(a1-4)]GlcNAc(b1-2)Man(a1-6)]Man(b1-4)GlcNAc(b1-4)GlcNAc", "procedure,_shortened": "as §1"}, "[3]": {"target": "Fuc(a1-2)Gal(b1-3)[Fuc(a1-4)]GlcNAc(b1-3)[Fuc(a1-3)[Gal(b1-4)]GlcNAc(b1-6)]Gal(b1-4)Glc", "procedure,_shortened": "as §1"}, "Fuc(a1-2)Gal6S(b1-4)Glc": {"target": "Fuc(a1-2)Gal6S(b1-4)Glc", "procedure,_shortened": "as §1"}, "[4]": {"target": "Fuc(a1-2)[Gal(a1-3)]Gal(b1-3)GlcNAc", "procedure,_shortened": "as §1"}, "[5]": {"target": "Fuc(a1-2)[GalNAc(a1-3)]Gal(b1-3)GalNAc(a1-3)[Fuc(a1-2)]Gal(b1-4)GlcNAc", "procedure,_shortened": "as §1"}, "[6]": {"target": "Fuc(a1-2)[GalNAc(a1-3)]Gal(b1-3)GlcNAc(b1-3)GalNAc", "procedure,_shortened": "as §1"}, "[7]": {"target": "Fuc(a1-2)[GalNAc(a1-3)]Gal(b1-3)GlcNAc(b1-6)GalNAc", "procedure,_shortened": "as §1"}, "[8]": {"target": "Fuc(a1-2)[GalNAc(a1-3)]Gal(b1-4)GlcNAc(b1-2)Man(a1-3)[Fuc(a1-2)[GalNAc(a1-3)]Gal(b1-4)GlcNAc(b1-2)Man(a1-6)]Man(b1-4)GlcNAc(b1-4)GlcNAc", "procedure,_shortened": "as §1"}, "[9]": {"target": "Fuc(a1-3)[Gal(b1-4)]GlcNAc", "procedure,_shortened": "as §1"}, "[10]": {"target": "Fuc(a1-3)[Gal(b1-4)]GlcNAc(b1-3)Gal(b1-4)[Fuc(a1-3)]GlcNAc(b1-3)Gal(b1-4)[Fuc(a1-3)]GlcNAc", "procedure,_shortened": "as §1"}, "[11]": {"target": "Fuc(a1-3)[Gal(b1-4)]GlcNAc(b1-4)Gal(b1-4)[Fuc(a1-3)]GlcNAc(b1-4)Gal(b1-4)[Fuc(a1-3)]GlcNAc", "procedure,_shortened": "as §1"}, "[12]": {"target": "Fuc(a1-3)[Gal3S(b1-4)]Glc", "procedure,_shortened": "as §1"}, "[13]": {"target": "Gal(a1-3)Gal(b1-4)GlcNAc(b1-6)GalNAc", "procedure,_shortened": "as §1"}, "[14]": {"target": "Gal(a1-3)Gal(b1-4)[Fuc(a1-3)]GlcNAc", "procedure,_shortened": "as §1"}, "[15]": {"target": "Gal(a1-4)Gal(b1-3)GlcNAc(b1-2)Man(a1-3)[Gal(a1-4)Gal(b1-3)GlcNAc(b1-2)Man(a1-6)]Man(b1-4)GlcNAc(b1-4)GlcNAc", "procedure,_shortened": "as §1"}, "[16]": {"target": "Gal(b1-3)GalNAc(b1-4)[Neu5Ac(a2-3)]Gal(b1-4)Glc", "procedure,_shortened": "as §1"}, "[17]": {"target": "Gal(b1-3)[Neu5Ac(a2-6)]GlcNAc(b1-6)Gal(b1-4)Glc", "procedure,_shortened": "as §1"}, "[18]": {"target": "Gal(b1-4)GlcNAc(b1-2)Man(a1-3)[Gal(b1-4)GlcNAc(b1-2)Man(a1-6)][Gal(b1-4)GlcNAc(b1-4)]Man(b1-4)GlcNAc(b1-4)[Fuc(a1-6)]GlcNAc", "procedure,_shortened": "as §1"}, "[19]": {"target": "Gal(b1-4)GlcNAc(b1-2)Man(a1-3)[Man(a1-6)]Man(b1-4)GlcNAc(b1-4)GlcNAc", "procedure,_shortened": "as §1"}, "[20]": {"target": "Gal(b1-4)GlcNAc(b1-2)Man(a1-6)[GlcNAc(b1-2)Man(a1-3)]Man(b1-4)GlcNAc(b1-4)GlcNAc", "procedure,_shortened": "as §1"}, "[21]": {"target": "Gal(b1-4)GlcNAc(b1-2)[Gal(b1-4)GlcNAc(b1-4)]Man(a1-3)[Gal(b1-4)GlcNAc(b1-2)[Gal(b1-4)GlcNAc(b1-6)]Man(a1-6)]Man(b1-4)GlcNAc(b1-4)GlcNAc", "procedure,_shortened": "as §1"}, "[22]": {"target": "Gal(b1-4)GlcNAc(b1-3)Gal(b1-4)GlcNAc", "procedure,_shortened": "as §1"}, "Gal(b1-4)GlcNAc6P": {"target": "Gal(b1-4)GlcNAc6P", "procedure,_shortened": "as §1"}, "Gal3S(b1-3)GlcNAc": {"target": "Gal3S(b1-3)GlcNAc", "procedure,_shortened": "as §1"}, "[23]": {"target": "Gal3S(b1-4)[Fuc(a1-3)]Glc6S", "procedure,_shortened": "as §1"}, "Gal3S6S(b1-4)GlcNAc6S": {"target": "Gal3S6S(b1-4)GlcNAc6S", "procedure,_shortened": "as §1"}, "[24]": {"target": "GalNAc(a1-3)Fuc(a1-2)Gal(b1-4)GlcNAc(b1-3)[GalNAc(a1-3)Fuc(a1-2)Gal(b1-4)GlcNAc(b1-6)]GalNAc", "procedure,_shortened": "as §1"}, "GalNAc(b1-3)GlcNAc": {"target": "GalNAc(b1-3)GlcNAc", "procedure,_shortened": "as §1"}, "GalNAc(b1-4)Gal(b1-4)Glc": {"target": "GalNAc(b1-4)Gal(b1-4)Glc", "procedure,_shortened": "as §1"}}, "note": "This is one part of a sample in which the strongest signals are shown more often than they occur."}
{"binder": "Siglec-F (Mus musculus), Q920G3 (protein) MRWAWLLPLLWAGCLATDGYSLSVTGSVTVQEGLCVFVACQVQYPNSKGPVFGYWFREGANIFSGSPVATNDPQRSVLKEAQGRFYLMGKENSHNCSLDIRDAQKIDTGTYFFRLDGSVKYSFQKSMLSVLVIALTEVPNIQVTSTLVSGNSTKLLCSVPWACEQGTPPIFSWMSSALTSLGHRTTLSSELNLTPRPQDNGTNLTCQVNLPGTGVTVERTQQLSVIYAPQKMTIRVSWGDDTGTKVLQSGASLQIQEGESLSLVCMADSNPPAVLSWERPTQKPFQLSTPAELQLPRAELEDQGKYICQAQNSQGAQTASVSLSIRSLLQLLGPSCSFEGQGLHCSCSSRAWPAPSLRWRLGEGVLEGNSSNGSFTVKSSSAGQWANSSLILSMEFSSNHRLSCEAWSDNRVQRATILLVSGPKVSQAGKSETSRGTVLGAIWGAGLMALLAVCLCLIFFTVKVLRKKSALKVAATKGNHLAKNPASTINSASITSSNIALGYPIQGHLNEPGSQTQKEQPPLATVPDTQKDEPELHYASLSFQGPMPPKPQNTEAMKSVYTEIKIHKC", "values": [{"measurement": "glycan array binding signal (z-score)", "setting": "[1]", "result": -0.132}, {"measurement": "glycan array binding signal (z-score)", "setting": "[2]", "result": -0.079}, {"measurement": "glycan array binding signal (z-score)", "setting": "[3]", "result": -0.122}, {"measurement": "glycan array binding signal (z-score)", "setting": "Fuc(a1-2)Gal6S(b1-4)Glc", "result": -0.123}, {"measurement": "glycan array binding signal (z-score)", "setting": "[4]", "result": -0.115}, {"measurement": "glycan array binding signal (z-score)", "setting": "[5]", "result": -0.104}, {"measurement": "glycan array binding signal (z-score)", "setting": "[6]", "result": -0.094}, {"measurement": "glycan array binding signal (z-score)", "setting": "[7]", "result": -0.114}, {"measurement": "glycan array binding signal (z-score)", "setting": "[8]", "result": -0.049}, {"measurement": "glycan array binding signal (z-score)", "setting": "[9]", "result": -0.117}, {"measurement": "glycan array binding signal (z-score)", "setting": "[10]", "result": -0.115}, {"measurement": "glycan array binding signal (z-score)", "setting": "[11]", "result": -0.121}, {"measurement": "glycan array binding signal (z-score)", "setting": "[12]", "result": -0.146}, {"measurement": "glycan array binding signal (z-score)", "setting": "[13]", "result": -0.146}, {"measurement": "glycan array binding signal (z-score)", "setting": "[14]", "result": -0.123}, {"measurement": "glycan array binding signal (z-score)", "setting": "[15]", "result": 0.083}, {"measurement": "glycan array binding signal (z-score)", "setting": "[16]", "result": -0.109}, {"measurement": "glycan array binding signal (z-score)", "setting": "[17]", "result": -0.091}, {"measurement": "glycan array binding signal (z-score)", "setting": "[18]", "result": -0.095}, {"measurement": "glycan array binding signal (z-score)", "setting": "[19]", "result": 0.022}, {"measurement": "glycan array binding signal (z-score)", "setting": "[20]", "result": -0.13}, {"measurement": "glycan array binding signal (z-score)", "setting": "[21]", "result": -0.127}, {"measurement": "glycan array binding signal (z-score)", "setting": "[22]", "result": -0.096}, {"measurement": "glycan array binding signal (z-score)", "setting": "Gal(b1-4)GlcNAc6P", "result": -0.111}, {"measurement": "glycan array binding signal (z-score)", "setting": "Gal3S(b1-3)GlcNAc", "result": -0.108}, {"measurement": "glycan array binding signal (z-score)", "setting": "[23]", "result": 0.156}, {"measurement": "glycan array binding signal (z-score)", "setting": "Gal3S6S(b1-4)GlcNAc6S", "result": -0.104}, {"measurement": "glycan array binding signal (z-score)", "setting": "[24]", "result": -0.088}, {"measurement": "glycan array binding signal (z-score)", "setting": "GalNAc(b1-3)GlcNAc", "result": -0.154}, {"measurement": "glycan array binding signal (z-score)", "setting": "GalNAc(b1-4)Gal(b1-4)Glc", "result": -0.099}]}
